# Results as given in paper PMC7862700, “An all-to-all approach to the identification of sequence-specific readers for epigenetic DNA modifications on cytosine”.
# Assays:
# Test in all cases: DAPPL (digital affinity profiling via proximity ligation, sequencing); 10 mM Tris-HCl pH 7.5, 50 mM NaCl, 1 mM DTT, 4% glycerol, room temperature, 30 min; GST-TFs on glutathione beads, 16-mer random dsDNA library, 0.1% formaldehyde crosslink after washing; high values mean tight binding
# [1] = target: T1, FLI1 (Homo sapiens, UniProt Q01543 1-452); details: protein: recombinant; tags: N-terminal GST; dsDNA, one strand shown
# T1 sequence: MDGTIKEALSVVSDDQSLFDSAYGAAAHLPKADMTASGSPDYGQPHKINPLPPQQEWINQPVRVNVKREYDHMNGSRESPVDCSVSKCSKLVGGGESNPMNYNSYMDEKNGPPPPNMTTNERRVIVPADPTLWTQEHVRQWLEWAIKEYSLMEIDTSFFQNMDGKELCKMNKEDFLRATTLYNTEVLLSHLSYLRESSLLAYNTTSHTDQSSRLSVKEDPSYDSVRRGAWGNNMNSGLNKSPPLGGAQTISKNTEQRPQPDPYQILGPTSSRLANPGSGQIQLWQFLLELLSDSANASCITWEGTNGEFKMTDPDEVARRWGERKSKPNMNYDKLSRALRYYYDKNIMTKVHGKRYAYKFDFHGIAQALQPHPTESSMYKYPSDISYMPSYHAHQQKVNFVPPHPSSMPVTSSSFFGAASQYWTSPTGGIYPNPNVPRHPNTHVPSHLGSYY
# How it was run: (§1)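 A tag-only sample was pooled with DNA-barcoded human transcription factors that had been expressed in yeast as GST fusions and captured on glutathione beads. The pools were incubated for 30 min at room temperature with 200 nmole of a random double-stranded 16-mer DNA library in Tris/NaCl/DTT/glycerol buffer, then washed, crosslinked with 0.1% formaldehyde, proximity-ligated (BsaI/T4 ligase, 1 h, 37 °C), PCR-amplified and sequenced on an Illumina NextSeq500. Binding signal is each hexamer's read frequency for a factor divided by its frequency for the tag-only sample.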
# [2] = target: T2, ELK1 (Homo sapiens, UniProt P19419 1-428); details: protein: recombinant; tags: N-terminal GST; dsDNA, one strand shown
# T2 sequence: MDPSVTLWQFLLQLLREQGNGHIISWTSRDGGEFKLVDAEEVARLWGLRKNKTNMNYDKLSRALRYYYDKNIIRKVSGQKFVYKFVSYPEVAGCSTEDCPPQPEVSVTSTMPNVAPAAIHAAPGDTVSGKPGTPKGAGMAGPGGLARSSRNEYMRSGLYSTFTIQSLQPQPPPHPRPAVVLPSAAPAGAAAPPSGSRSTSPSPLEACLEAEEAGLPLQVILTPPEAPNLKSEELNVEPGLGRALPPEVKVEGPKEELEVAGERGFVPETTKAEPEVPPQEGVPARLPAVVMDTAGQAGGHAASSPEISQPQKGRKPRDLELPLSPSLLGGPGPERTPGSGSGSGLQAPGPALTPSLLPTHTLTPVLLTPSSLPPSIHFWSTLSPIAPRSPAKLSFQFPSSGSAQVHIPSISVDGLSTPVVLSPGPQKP
# How it was run: as §1
# [3] = target: T3, GABPA (Homo sapiens, UniProt Q06546 1-454); details: protein: recombinant; tags: N-terminal GST; dsDNA, one strand shown
# T3 sequence: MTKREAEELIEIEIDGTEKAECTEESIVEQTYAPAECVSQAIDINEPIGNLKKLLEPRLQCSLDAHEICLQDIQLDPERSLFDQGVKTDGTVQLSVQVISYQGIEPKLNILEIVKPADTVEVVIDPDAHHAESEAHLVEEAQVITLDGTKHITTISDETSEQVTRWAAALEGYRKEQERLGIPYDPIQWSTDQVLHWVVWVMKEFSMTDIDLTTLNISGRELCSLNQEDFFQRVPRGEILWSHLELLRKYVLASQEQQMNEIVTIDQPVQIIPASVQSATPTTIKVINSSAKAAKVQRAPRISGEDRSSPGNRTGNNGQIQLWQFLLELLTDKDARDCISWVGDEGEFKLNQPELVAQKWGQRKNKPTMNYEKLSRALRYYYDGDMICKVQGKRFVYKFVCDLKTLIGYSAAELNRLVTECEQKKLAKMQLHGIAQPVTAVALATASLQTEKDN
# How it was run: as §1
# [4] = target: T4, ERG (Homo sapiens, UniProt P11308 1-479); details: protein: recombinant; tags: N-terminal GST; dsDNA, one strand shown
# T4 sequence: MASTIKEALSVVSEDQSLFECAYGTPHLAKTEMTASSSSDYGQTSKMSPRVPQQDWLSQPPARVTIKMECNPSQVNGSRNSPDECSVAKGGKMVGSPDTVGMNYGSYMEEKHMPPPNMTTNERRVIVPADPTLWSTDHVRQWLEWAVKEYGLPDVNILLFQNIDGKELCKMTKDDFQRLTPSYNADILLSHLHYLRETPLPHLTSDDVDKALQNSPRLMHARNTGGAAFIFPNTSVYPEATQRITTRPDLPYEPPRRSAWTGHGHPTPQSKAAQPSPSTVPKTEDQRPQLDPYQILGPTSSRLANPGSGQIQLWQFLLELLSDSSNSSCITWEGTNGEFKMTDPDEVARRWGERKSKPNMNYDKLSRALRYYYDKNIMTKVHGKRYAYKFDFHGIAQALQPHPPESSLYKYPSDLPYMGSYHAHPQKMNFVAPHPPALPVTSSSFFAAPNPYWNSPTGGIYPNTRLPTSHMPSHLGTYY
# How it was run: as §1
# [5] = target: ELF1 (Homo sapiens, UniProt P32519 1-619); details: protein: recombinant; tags: N-terminal GST; dsDNA, one strand shown
# How it was run: as §1
# [6] = target: T5, EHF (Homo sapiens, UniProt Q9NZC4 1-300); details: protein: recombinant; tags: N-terminal GST; dsDNA, one strand shown
# T5 sequence: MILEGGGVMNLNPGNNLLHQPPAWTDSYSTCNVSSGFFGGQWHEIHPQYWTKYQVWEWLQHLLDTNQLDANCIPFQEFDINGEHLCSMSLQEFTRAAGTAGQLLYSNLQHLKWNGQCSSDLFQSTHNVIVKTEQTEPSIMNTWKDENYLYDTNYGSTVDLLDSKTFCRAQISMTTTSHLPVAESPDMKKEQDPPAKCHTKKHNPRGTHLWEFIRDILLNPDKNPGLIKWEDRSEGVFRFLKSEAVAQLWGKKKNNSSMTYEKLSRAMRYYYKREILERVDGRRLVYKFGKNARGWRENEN
# How it was run: as §1
# [7] = target: SPI1 (Homo sapiens, UniProt P17947 1-270); details: protein: recombinant; tags: N-terminal GST; dsDNA, one strand shown
# How it was run: as §1
# [8] = target: SPIB (Homo sapiens, UniProt Q01892 1-262); details: protein: recombinant; tags: N-terminal GST; dsDNA, one strand shown
# How it was run: as §1
# [9] = target: T6, ELK3 (Homo sapiens, UniProt P41970 1-407); details: protein: recombinant; tags: N-terminal GST; dsDNA, one strand shown
# T6 sequence: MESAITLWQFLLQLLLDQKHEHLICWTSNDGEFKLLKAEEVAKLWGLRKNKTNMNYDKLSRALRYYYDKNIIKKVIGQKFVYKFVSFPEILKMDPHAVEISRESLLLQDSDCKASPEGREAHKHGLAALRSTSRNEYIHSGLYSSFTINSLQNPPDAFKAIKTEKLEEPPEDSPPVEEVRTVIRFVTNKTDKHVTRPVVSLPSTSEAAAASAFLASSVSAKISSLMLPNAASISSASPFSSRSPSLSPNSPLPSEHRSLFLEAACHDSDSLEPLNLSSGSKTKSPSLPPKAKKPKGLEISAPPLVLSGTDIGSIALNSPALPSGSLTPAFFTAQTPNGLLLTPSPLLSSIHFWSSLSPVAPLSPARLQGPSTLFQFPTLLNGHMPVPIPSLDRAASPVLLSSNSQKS
# How it was run: as §1
# [10] = target: T7, FEV (Homo sapiens, UniProt Q99581 1-238); details: protein: recombinant; tags: N-terminal GST; dsDNA, one strand shown
# T7 sequence: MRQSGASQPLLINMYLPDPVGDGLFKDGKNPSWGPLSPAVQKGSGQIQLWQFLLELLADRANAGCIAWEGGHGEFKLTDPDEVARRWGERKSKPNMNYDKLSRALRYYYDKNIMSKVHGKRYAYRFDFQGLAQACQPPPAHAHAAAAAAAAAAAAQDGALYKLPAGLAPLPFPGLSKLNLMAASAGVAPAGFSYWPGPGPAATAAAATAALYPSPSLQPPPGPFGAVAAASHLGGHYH
# How it was run: as §1
# [11] = target: ETV5 (Homo sapiens, UniProt P41161 1-510); details: protein: recombinant; tags: N-terminal GST; dsDNA, one strand shown
# How it was run: as §1
# [12] = target: HSF1 (Homo sapiens, UniProt Q00613 1-529); details: protein: recombinant; tags: N-terminal GST; chain copies: 3; dsDNA, one strand shown
# How it was run: as §1
# [13] = target: T8, SPIC (Homo sapiens, UniProt Q8N5J4 1-248); details: protein: recombinant; tags: N-terminal GST; dsDNA, one strand shown
# T8 sequence: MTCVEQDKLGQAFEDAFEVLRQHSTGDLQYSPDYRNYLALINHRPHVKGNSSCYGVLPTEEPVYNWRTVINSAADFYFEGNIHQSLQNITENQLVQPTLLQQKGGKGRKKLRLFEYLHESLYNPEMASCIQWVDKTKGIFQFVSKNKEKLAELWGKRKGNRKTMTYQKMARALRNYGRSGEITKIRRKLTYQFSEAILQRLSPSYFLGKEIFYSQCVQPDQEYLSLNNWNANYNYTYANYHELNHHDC
# How it was run: as §1
# [14] = target: ELF4 (Homo sapiens, UniProt Q99607 1-663); details: protein: recombinant; tags: N-terminal GST; dsDNA, one strand shown
# How it was run: as §1
# [15] = target: T9, ELK4 (Homo sapiens, UniProt P28324-2 1-405); details: protein: recombinant; tags: N-terminal GST; dsDNA, one strand shown
# T9 sequence: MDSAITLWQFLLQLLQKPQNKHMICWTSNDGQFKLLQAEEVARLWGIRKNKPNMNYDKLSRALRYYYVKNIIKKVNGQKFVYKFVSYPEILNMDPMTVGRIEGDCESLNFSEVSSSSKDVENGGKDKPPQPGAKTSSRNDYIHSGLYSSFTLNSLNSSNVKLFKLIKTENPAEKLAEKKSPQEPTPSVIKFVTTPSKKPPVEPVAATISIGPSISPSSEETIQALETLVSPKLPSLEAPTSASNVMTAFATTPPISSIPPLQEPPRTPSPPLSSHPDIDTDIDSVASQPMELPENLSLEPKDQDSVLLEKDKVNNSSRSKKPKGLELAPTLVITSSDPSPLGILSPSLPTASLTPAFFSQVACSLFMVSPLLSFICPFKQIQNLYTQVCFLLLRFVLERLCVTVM
# How it was run: as §1
# [16] = target: T10, ETV2 (Homo sapiens, UniProt O00321 1-342); details: protein: recombinant; tags: N-terminal GST; dsDNA, one strand shown
# T10 sequence: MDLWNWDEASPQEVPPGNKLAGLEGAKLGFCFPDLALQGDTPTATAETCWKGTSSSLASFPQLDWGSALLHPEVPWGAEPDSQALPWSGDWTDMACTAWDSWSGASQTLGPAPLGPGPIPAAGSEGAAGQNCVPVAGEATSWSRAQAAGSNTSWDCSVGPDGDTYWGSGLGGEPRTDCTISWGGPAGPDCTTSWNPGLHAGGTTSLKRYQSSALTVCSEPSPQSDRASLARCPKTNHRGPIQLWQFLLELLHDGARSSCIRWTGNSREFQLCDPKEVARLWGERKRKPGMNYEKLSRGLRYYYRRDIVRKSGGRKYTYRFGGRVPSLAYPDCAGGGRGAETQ
# How it was run: as §1
# [17] = target: T11, ELF3 (Homo sapiens, UniProt P78545 1-371); details: protein: recombinant; tags: N-terminal GST; dsDNA, one strand shown
# T11 sequence: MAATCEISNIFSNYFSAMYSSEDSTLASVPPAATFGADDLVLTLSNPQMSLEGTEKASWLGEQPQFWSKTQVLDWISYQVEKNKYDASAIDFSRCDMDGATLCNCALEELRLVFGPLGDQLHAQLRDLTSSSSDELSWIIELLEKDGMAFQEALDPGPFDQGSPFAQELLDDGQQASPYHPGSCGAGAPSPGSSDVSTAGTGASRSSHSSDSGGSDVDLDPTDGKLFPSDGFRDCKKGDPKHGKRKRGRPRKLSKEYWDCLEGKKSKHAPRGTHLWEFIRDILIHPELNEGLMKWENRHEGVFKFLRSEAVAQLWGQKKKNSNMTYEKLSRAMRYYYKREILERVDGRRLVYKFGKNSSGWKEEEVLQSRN
# How it was run: as §1
# [18] = target: CRX (Homo sapiens, UniProt O43186 1-299); details: protein: recombinant; tags: N-terminal GST; dsDNA, one strand shown
# How it was run: as §1
# [19] = target: ETV1 (Homo sapiens, UniProt P50549 1-477); details: protein: recombinant; tags: N-terminal GST; dsDNA, one strand shown
# How it was run: as §1
# Chain of ETV5 (P41161 whole entry): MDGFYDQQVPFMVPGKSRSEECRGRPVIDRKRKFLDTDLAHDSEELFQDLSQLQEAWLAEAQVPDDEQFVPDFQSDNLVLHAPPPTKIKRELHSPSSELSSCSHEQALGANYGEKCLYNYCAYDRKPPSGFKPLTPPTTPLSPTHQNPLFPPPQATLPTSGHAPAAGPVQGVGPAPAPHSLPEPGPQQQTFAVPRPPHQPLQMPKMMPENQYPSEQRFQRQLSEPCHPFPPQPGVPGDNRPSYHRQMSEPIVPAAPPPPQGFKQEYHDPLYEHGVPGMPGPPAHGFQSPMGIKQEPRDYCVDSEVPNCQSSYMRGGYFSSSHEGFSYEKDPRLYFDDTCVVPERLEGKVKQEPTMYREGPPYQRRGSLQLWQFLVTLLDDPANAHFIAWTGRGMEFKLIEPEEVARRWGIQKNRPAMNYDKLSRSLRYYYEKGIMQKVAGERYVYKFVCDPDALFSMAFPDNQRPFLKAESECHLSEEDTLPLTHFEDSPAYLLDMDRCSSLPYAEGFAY
# Chain of ELF1 (P32519 whole entry): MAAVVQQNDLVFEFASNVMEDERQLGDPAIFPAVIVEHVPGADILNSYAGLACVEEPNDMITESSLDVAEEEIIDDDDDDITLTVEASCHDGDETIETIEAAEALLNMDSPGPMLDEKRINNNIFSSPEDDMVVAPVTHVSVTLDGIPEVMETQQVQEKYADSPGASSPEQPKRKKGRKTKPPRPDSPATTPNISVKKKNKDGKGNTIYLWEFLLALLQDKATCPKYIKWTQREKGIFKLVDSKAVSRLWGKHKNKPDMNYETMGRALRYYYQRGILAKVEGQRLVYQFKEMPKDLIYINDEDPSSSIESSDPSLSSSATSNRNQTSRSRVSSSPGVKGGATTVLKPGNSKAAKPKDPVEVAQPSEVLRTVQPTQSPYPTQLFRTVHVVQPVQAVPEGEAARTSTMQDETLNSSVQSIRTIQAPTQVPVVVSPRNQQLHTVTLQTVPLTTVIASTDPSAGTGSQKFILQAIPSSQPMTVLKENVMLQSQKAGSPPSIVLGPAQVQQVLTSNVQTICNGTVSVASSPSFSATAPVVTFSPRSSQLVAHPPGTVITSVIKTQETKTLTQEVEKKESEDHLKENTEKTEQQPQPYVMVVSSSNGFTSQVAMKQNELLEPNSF
# Chain of HSF1 (Q00613 whole entry): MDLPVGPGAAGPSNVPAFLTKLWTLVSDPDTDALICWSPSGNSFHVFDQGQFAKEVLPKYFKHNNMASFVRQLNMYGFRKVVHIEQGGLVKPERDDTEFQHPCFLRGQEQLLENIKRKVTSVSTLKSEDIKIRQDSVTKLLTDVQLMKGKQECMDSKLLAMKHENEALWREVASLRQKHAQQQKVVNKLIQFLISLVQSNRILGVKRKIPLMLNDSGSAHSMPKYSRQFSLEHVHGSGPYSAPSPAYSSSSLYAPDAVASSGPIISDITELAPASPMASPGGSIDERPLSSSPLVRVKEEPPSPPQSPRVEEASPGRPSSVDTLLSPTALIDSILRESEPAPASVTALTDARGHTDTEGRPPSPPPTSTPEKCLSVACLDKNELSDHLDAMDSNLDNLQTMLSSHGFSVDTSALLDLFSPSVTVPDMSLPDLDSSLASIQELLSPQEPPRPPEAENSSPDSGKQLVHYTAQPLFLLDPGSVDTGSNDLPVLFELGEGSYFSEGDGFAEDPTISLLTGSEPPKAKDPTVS
# Chain of CRX (O43186 whole entry): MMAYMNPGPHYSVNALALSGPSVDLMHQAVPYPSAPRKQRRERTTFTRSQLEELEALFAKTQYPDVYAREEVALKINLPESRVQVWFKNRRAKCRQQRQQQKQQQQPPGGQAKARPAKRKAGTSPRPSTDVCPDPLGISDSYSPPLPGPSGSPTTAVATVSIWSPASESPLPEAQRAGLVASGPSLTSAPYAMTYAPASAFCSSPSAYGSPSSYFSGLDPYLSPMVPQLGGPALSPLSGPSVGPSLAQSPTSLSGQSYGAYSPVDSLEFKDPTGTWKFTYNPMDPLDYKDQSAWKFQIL
# Chain of ELF4 (Q99607 whole entry): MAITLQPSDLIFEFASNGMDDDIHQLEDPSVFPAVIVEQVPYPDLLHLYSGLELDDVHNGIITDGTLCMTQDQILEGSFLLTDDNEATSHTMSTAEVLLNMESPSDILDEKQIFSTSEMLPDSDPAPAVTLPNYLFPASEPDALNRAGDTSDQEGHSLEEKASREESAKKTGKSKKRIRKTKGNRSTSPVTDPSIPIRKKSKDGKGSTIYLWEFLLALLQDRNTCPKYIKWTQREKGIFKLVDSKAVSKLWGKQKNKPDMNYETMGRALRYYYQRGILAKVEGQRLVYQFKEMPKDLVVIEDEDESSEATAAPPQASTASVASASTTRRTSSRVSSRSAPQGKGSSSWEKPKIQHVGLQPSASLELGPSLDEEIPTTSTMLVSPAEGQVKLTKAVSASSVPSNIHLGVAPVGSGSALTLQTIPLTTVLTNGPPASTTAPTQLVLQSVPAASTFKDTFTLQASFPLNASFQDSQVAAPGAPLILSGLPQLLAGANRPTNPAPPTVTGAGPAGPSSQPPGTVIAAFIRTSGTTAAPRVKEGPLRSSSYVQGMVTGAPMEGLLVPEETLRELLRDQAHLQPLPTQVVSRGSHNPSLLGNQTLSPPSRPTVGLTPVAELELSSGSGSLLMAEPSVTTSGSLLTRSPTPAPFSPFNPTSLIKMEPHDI
# Chain of SPIB (Q01892 whole entry): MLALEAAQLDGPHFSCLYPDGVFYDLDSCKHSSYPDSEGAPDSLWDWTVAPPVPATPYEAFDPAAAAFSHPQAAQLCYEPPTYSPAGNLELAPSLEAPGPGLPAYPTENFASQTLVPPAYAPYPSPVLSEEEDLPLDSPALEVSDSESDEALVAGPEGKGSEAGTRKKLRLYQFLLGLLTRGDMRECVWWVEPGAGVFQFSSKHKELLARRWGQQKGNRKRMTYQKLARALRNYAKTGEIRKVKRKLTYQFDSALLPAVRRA
# Chain of ETV1 (P50549 whole entry): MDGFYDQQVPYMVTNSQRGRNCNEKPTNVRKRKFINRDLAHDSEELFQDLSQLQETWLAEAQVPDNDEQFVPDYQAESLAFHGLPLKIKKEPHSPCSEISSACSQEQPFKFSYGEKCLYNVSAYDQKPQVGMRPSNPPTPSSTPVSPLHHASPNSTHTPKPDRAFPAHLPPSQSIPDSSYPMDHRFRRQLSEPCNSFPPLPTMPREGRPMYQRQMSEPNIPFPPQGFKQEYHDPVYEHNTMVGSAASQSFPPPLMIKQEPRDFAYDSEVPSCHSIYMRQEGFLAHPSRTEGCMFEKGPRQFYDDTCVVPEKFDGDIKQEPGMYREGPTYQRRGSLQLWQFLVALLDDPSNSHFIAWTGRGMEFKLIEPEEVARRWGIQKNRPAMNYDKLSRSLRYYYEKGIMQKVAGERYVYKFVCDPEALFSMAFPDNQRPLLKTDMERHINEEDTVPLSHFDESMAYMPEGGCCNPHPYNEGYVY
sequence,measurement,setting,value
TCTAGT,binding signal,[1],"1.05 fold enrichment (6-mer frequency, TF over GST control)"
same,binding signal,[2],"1.12 fold enrichment (6-mer frequency, TF over GST control)"
same,binding signal,[3],"1.17 fold enrichment (6-mer frequency, TF over GST control)"
same,binding signal,[4],"1.1 fold enrichment (6-mer frequency, TF over GST control)"
same,binding signal,[5],"1.12 fold enrichment (6-mer frequency, TF over GST control)"
same,binding signal,[6],"1.08 fold enrichment (6-mer frequency, TF over GST control)"
same,binding signal,[7],"1.03 fold enrichment (6-mer frequency, TF over GST control)"
same,binding signal,[8],"1.08 fold enrichment (6-mer frequency, TF over GST control)"
same,binding signal,[9],"1.05 fold enrichment (6-mer frequency, TF over GST control)"
same,binding signal,[10],"1.03 fold enrichment (6-mer frequency, TF over GST control)"
same,binding signal,[11],"1.06 fold enrichment (6-mer frequency, TF over GST control)"
same,binding signal,[12],"2.32 fold enrichment (6-mer frequency, TF over GST control)"
same,binding signal,[13],"1.18 fold enrichment (6-mer frequency, TF over GST control)"
same,binding signal,[14],"1.09 fold enrichment (6-mer frequency, TF over GST control)"
same,binding signal,[15],"1.17 fold enrichment (6-mer frequency, TF over GST control)"
same,binding signal,[16],"1.04 fold enrichment (6-mer frequency, TF over GST control)"
same,binding signal,[17],"1.28 fold enrichment (6-mer frequency, TF over GST control)"
same,binding signal,[18],"1.37 fold enrichment (6-mer frequency, TF over GST control)"
same,binding signal,[19],"1.01 fold enrichment (6-mer frequency, TF over GST control)"
